The values that follow come from PubChem BioAssay (NCATS).

Structures are written as SMILES. “And” between values parts separate entries of the source, which are not always exact repeats. Identical values can stand only once. A number with no mark means an inactive call. The source made the active and inactive calls. The rule behind the calls is not given here.
Note: 0% is about no effect.

Chain of Nuclear receptor subfamily 1 group I member 2 (Rattus norvegicus) (Q9R1A7 whole entry, looked up): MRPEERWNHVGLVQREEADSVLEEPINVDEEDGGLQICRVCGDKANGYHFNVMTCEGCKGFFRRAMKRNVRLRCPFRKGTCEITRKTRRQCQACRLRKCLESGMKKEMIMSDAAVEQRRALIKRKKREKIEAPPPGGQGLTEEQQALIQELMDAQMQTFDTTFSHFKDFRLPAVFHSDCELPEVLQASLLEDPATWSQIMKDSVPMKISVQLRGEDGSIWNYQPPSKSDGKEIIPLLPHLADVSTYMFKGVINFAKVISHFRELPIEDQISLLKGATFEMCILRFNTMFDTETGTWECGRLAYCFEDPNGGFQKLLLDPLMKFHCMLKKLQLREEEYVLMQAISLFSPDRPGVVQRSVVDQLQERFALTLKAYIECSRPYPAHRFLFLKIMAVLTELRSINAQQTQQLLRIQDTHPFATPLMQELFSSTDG

One test addresses Nuclear receptor subfamily 1 group I member 2 (Rattus norvegicus) (UniProt Q9R1A7). As to the kind of experiment: qHTS assay for small molecule activators of the rat pregnane X receptor (rPXR) signaling pathway (AID 651751). As to conditions: rPXR reporter cells, luciferase (One-Glo), 24 h. A general note: In qHTS, concentration-response curves come from the screen itself.
Consider `O=C(O)Cc1cccc2ccccc12`, for which the max response was -1.12% and -1.15%. Same read-out and setting: for `CN(C)CCC(c1ccccc1)c1ccccn1` (centres undefined) the value was 2.3%; for `O=c1cc(-c2ccccc2)oc2cc(O)cc(O)c12`, -2.91%; for `O=c1[nH]cnc2c1ncn2[C@H]1CC[C@@H](CO)O1`, -1.01% and 3.56%.

In the case of `O=C1NC(=O)C(c2ccccc2)(c2ccccc2)N1`, the max response was -3.01% and 3.12% and 2.23%. Still for that read-out and setting: to `O=c1c(-c2ccc(O)cc2)coc2cc(O)ccc12` belongs 6.21% and 11.9%. The same measure, in the same setting: for `CCCNC(=O)NS(=O)(=O)c1ccc(Cl)cc1` the value was -5.97% and -1.04%; for `O=c1cc(-c2ccc(O)cc2)oc2cc(O)cc(O)c12`, -6.83% and -1.04%; for `O=c1c(O)c(-c2ccc(O)cc2)oc2cc(O)cc(O)c12`, 0.424% and -1.67%. Regarding `O=C(O)c1cc(-c2ccccc2)nc2ccccc12`, the max response is -0.78%. For `CC(C)OC(=O)C(C)(C)Oc1ccc(C(=O)c2ccc(Cl)cc2)cc1`, the max response is -0.28%. Turning to `O=C(O)c1cc(O)c2c(c1)C(=O)c1cccc(O)c1C2=O`, the max response is -2.8%. The same measure, in the same setting: for `CC(=O)c1ccc(S(=O)(=O)NC(=O)NC2CCCCC2)cc1` the value was -0.823% and -0.02%.

Tested on in the next test: not listed separately
As to the kind of experiment: qHTS assay for small molecule activators of the human pregnane X receptor (PXR) signaling pathway (AID 720659). As to conditions: DPX-2 HepG2 CYP3A4-luciferase, 24 h; series mostly up to 92.3 µM.
For `O=C(O)Cc1cccc2ccccc12`, the compound was called inactive. Consider `CC(=O)N[C@@H](CS)C(=O)O`, for which the outcome was inactive.

For the compound `CN(C)CCC(c1ccccc1)c1ccccn1` (centres undefined), the call was inactive. `O=c1[nH]cnc2c1ncn2[C@H]1CC[C@@H](CO)O1`: the compound was classed as inactive. Still for that read-out and setting: to `CCCNC(=O)NS(=O)(=O)c1ccc(Cl)cc1` belongs “inactive”; to `CC1=C(/C=C/C(C)=C/C=C/C(C)=C/C(=O)Nc2ccc(O)cc2)C(C)(C)CCC1`, “inactive”. In the case of `CC(=O)O[C@]1(C(C)=O)CC[C@H]2[C@@H]3C=C(Cl)C4=CC(=O)[C@@H]5C[C@@H]5[C@]4(C)[C@H]3CC[C@@]21C`, the compound was classed as inactive. As for `CCn1cc(C(=O)O)c(=O)c2ccc(C)nc21`, the result was inactive. Turning to `O=C(O)c1cc(-c2ccccc2)nc2ccccc12`, the call was inactive. Same read-out and setting: to `O=C(O)c1cc(O)c2c(c1)C(=O)c1cccc(O)c1C2=O` belongs “inactive”; to `CC(=O)c1ccc(S(=O)(=O)NC(=O)NC2CCCCC2)cc1`, “inactive”.
